# Laboratory results published in PubChem BioAssay (NCI).
# The panel holds about 79,000 compounds, 15% with a hit somewhere; the sample as a whole holds those more often. Unmarked numbers belong to inactive results. Activity calls are given as the source filed them. Cut-off read from the data, not from the text of the source: active = growth inhibition above about 70%; inactive = the rest.
# What was measured:
# [1] = NCI Yeast Anticancer Drug Screen. Data for the rad50 strain (AID 155);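 note: 0% = growth of vehicle-only cultures of the same strain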; conditions: S. cerevisiae rad50 strain growth inhibition, hits give high values
# Outline: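 Growth of the mutant yeast was measured after compound exposure and referenced to vehicle-treated cultures.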
# [2] = NCI Yeast Anticancer Drug Screen. Data for the mec2-1 strain (AID 157); conditions: S. cerevisiae mec2-1 strain, hits give high values
# Outline: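 Vehicle-treated cultures served as reference for growth inhibition of compound-exposed mec2-1 yeast.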
# [3] = NCI Yeast Anticancer Drug Screen. Data for the sgs1 mgt1 strain (AID 161);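 note: 0% = growth of cultures given vehicle only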; conditions: S. cerevisiae sgs1 mgt1 strain, hits give high values
# Outline: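 Mutant yeast exposed to compound; growth scored against vehicle-only wells.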
# [4] = NCI Yeast Anticancer Drug Screen. Data for the cln2 rad14 strain (AID 165);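 note: 0% = growth equal to vehicle treated cultures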; conditions: S. cerevisiae cln2 rad14 strain, hits give high values
# Outline: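 Each compound was tested on cln2 rad14 yeast. Inhibition of growth was calculated against vehicle-exposed controls.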
# [5] = NCI Yeast Anticancer Drug Screen. Data for the bub3 strain (AID 167); conditions: S. cerevisiae bub3 mutant strain, hits give high values
# Outline: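 Whole-cell yeast assay. The mutant strain was incubated with compounds, and growth inhibition was determined by comparison with vehicle-treated cells.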
# [6] = NCI Yeast Anticancer Drug Screen. Data for the mlh1 rad18 strain (AID 175); conditions: S. cerevisiae mlh1 rad18 strain growth inhibition, hits give high values
# Outline: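 Vehicle-treated cultures served as the reference for growth inhibition in a yeast strain carrying DNA damage repair alterations exposed to each compound.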
# [7] = at 5.0 µM (retest, dose inferred, filed as 0.5)
# [8] = at 50.0 µM (retest, dose inferred, filed as 5.0)
SMILES,"growth inhibition [1, 7] [%]","growth inhibition [1, 8]",growth inhibition ([1]; at 50.0 µM),"growth inhibition [2, 7]","growth inhibition [2, 8]",growth inhibition ([2]; at 50.0 µM),"growth inhibition [3, 7]","growth inhibition [3, 8]",growth inhibition ([3]; at 50.0 µM),"growth inhibition [4, 7] [%]","growth inhibition [4, 8]",growth inhibition ([4]; at 50.0 µM),"growth inhibition [5, 7]","growth inhibition [5, 8]",growth inhibition ([5]; at 50.0 µM),"growth inhibition [6, 7]","growth inhibition [6, 8]",growth inhibition ([6]; at 50.0 µM)
OCN(CO)c1ccc2c(c1)Cc1cc(F)ccc1-2,34,97% (active),92.8% (active),-19%,99% (active),86.2% (active),41%,97% (active),51.2%,1,97% (active),96.5% (active),-5%,97% (active),90.9% (active),59%,98% (active),97.8% (active)
Cc1cccc2c1nc1ccccc1[n+]2C,-2,97% (active),98.3% (active),7%,97% (active),97.7% (active),-2%,97% (active),98.5% (active),2,96% (active),87.8% (active),-2%,91% (active),98.2% (active),6%,95% (active),97.5% (active)
C1=C(C2=C[P+](c3ccccc3)(c3ccccc3)C=C(c3ccccc3)O2)OC(c2ccccc2)=C[P+]1(c1ccccc1)c1ccccc1,7,15%,-10.1%,4%,8%,-7.05%,5%,15%,-5.35%,5,2%,71% (active),11%,66%,6.8%,9%,6%,18.3%
O=[N+]([O-])c1ccccc1OS(=O)(=O)c1ccccc1,0,-2%,-2.5%,-12%,-8%,-1.1%,4%,20%,-0.45%,-25,36%,6.4%,-4%,6%,14.3%,-6%,3%,0.65%
C[n+]1c(-c2ccc(/C=N\NC(=O)c3ccc(C(=O)N/N=C/c4ccc(-c5cn6ccsc6[n+]5C)cc4)cc3)cc2)cn2ccsc21,65,98% (active),90.6% (active),81% (active),98% (active),86.7% (active),72% (active),98% (active),84.5% (active),27,98% (active),86.7% (active),86% (active),98% (active),83.8% (active),88% (active),97% (active),91.5% (active)
O=C(O)/C=C/C(=O)Nc1cc2c(cc1Br)-c1ccccc1C2Br (stereo not given),8,77% (active),9.15%,1%,38%,40.9%,3%,69%,7.45%,-1,27%,38.1%,-12%,71% (active),-3.8%,4%,81% (active),11.2%
O=C(NNc1ccccc1)C(O)C(=O)C(O)C(O)C(O)CO (stereo not given),1,27%,9.45%,-1%,8%,21.9%,9%,6%,61.8%,-2,14%,-14.1%,8%,34%,80% (active),5%,28%,75.2% (active)
CN1C(=S)C(=N)OC1c1ccccc1F (stereo not given),7,91% (active),84.3% (active),16%,97% (active),75.3% (active),7%,98% (active),85.6% (active),-2,82% (active),33.4%,10%,99% (active),89.2% (active),-13%,96% (active),84.8% (active)
CCOc1ccc2c(c1)[n+]([O-])c(S(=O)(=O)c1ccc(C)cc1)c(N)[n+]2[O-],-5,63%,91.2% (active),18%,77% (active),48.3%,30%,88% (active),90.8% (active),13,55%,90.3% (active),37%,97% (active),93.3% (active),20%,85% (active),94.2% (active)
Cc1ccc2nc(N/N=C/c3cccc(C)n3)cc(C)c2c1,8,62%,89.3% (active),-2%,37%,21.2%,6%,80% (active),89.8% (active),-8,61%,74.9% (active),-11%,57%,73.1% (active),4%,64%,84.3% (active)
